Results filed as inconclusive are left out. The source made the active and inactive calls. Unless noted, calls follow the shape of the dose curve; as a rule, active = well fitted curve in either direction with a large enough effect (not every such curve was filed as active); inconclusive = small, poorly fitted or top-dose-only effect, or another doubt; inactive = flat fitted curve, though single readings scatter.
How the values were obtained:
[1] = AP1 Signaling Pathway (AID 357); conditions: ME-180 AP-1-bla reporter, EGF-induced, beta-lactamase ratio, 5 h; at 17.2 µM (top of the series) unless noted;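 also: ME-180 reporter cells stimulated with EGF at its EC50 level; % is scaled to controls: 0 for no effect and ±100 for the full control effect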
In short: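 Modulation of EGF-driven AP-1 transcription was assessed with a beta-lactamase reporter in ME-180 cells. Compound and EC50 EGF were co-incubated 5 hours at 37 °C before 2.5-hour CCF4 loading at room temperature and dual-emission reading.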

[2] = NFAT Signaling Pathway (AID 444); conditions: Jurkat NFAT-bla M1, carbachol, beta-lactamase ratio, 5 h; at 17.2 µM (top of the series) unless noted;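 also: carbachol stimulus at about its EC50 of 1 µM final; % is scaled to controls: 0 for no effect and ±100 for the full control effect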
In short: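 Jurkat cells with NFAT-driven β-lactamase reporter and co-expressed M1 receptor, stimulated with carbachol (final 1 uM, ~EC50), compound titration, 5 h at 37 °C. CCF4 loaded 1 h at RT; 460/530 nm ratio gave %activity and AC50.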

[3] = Stat Signaling Pathway (AID 446);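 also: ME-180 cervical cancer cells given 40 pM IL-6 alongside compound; SIE-controlled beta-lactamase reporter measured as 460/530 nm FRET emission ratio; % is scaled to controls: 0 for no effect and ±100 for the full control effect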
In short: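 Reporter line: ME-180 cervical carcinoma, SIE-beta-lactamase. Treatment: compound with 40 pM IL-6, 5 hrs, 37 C, in low-serum OPTI-MEM with 10 mM HEPES pH 7.3. Detection: 460/530 nm fluorescence.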

[4] = biological target: Glucocorticoid receptor (Homo sapiens) (UniProt P04150); experiment: GR-GFP Redistribution (AID 450;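 active = compounds whose dose series gives a full or clear partial fitted curve of increased nuclear translocation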; also: potency is read from the fitted curve at half-maximal effect); conditions: U2OS GR-GFP nuclear translocation, laser cytometry, 2 h
Chain of Glucocorticoid receptor (Homo sapiens) (P04150 whole entry, looked up, the tested form may be a part): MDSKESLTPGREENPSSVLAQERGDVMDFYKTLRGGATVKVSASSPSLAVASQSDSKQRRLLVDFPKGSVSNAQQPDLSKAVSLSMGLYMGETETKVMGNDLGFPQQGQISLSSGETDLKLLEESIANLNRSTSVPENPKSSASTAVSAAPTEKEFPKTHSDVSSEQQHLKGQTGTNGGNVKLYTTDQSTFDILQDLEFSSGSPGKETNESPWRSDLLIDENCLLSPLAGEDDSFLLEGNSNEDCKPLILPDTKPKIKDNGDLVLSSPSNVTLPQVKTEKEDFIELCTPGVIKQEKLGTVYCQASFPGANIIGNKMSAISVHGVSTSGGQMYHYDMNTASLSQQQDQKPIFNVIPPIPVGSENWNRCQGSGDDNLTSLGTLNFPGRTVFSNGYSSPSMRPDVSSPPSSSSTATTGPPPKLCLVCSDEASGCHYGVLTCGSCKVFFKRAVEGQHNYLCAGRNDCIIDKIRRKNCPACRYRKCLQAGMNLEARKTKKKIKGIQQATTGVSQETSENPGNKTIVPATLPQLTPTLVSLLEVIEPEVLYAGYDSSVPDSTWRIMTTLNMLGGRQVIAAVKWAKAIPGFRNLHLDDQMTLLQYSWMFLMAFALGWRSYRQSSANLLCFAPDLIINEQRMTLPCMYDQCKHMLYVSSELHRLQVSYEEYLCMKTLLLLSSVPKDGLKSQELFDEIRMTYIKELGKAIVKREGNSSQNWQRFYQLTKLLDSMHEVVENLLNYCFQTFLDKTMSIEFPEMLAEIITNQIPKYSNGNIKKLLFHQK

[5] = biological target: Cytochrome P450 1A2 (Homo sapiens) (UniProt P05177); experiment: p450-cyp1a2 (AID 410; calls by dose curve; also: potency is read from the fitted curve at half-maximal effect;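 as to activity change, negative = inhibition: -100% = full effect of reference inhibitor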)
Chain of Cytochrome P450 1A2 (Homo sapiens) (P05177 whole entry, looked up): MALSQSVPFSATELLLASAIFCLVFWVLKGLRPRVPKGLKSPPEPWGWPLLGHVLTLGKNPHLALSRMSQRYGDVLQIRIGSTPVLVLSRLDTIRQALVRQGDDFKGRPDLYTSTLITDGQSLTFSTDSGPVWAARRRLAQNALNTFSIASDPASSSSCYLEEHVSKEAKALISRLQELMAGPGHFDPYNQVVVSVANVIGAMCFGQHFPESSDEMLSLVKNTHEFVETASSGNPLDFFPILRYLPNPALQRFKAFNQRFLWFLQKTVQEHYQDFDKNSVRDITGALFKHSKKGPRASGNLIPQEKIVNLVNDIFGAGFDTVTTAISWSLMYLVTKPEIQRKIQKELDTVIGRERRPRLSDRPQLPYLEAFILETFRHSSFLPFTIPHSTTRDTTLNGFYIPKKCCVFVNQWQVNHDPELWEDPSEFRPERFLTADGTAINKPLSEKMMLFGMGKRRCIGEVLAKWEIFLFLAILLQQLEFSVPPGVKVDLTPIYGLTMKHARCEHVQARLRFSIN
In short: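 Inhibition was calculated relative to 57 uM furafylline (full inhibition). The reaction used human CYP1A2 at 20nM with Luciferin-ME at its Km, 100uM, driven by an NADPH-regenerating system for 60 min at room temperature.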

[6] = biological target: Glucocorticoid receptor (Homo sapiens) (UniProt P04150); experiment: GR-EFC Redistribution (AID 451; calls by dose curve; also: potency is read from the fitted curve at half-maximal effect); conditions: CHO-K1 GR-EFC translocation, beta-gal luminescence, 2 h
In short: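 CHO-K1 cells expressing nuclear EA and GR-ED fragments of b-gal; compounds titrated up to 46 uM final, 2 h at 37 C. GR nuclear translocation read as complemented b-gal luminescence after 1 h RT detection.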

[7] = biological target: 3',5'-cyclic-AMP phosphodiesterase 4B (Homo sapiens) (UniProt Q07343); experiment: qHTS Assay for Inhibitors of PDE-IV (AID 607; active = well fitted activation curve with a large enough effect in the main read-out, with a control signal flat, not every such curve was filed as active; also: % of control where 0% means no effect)
Chain of 3',5'-cyclic-AMP phosphodiesterase 4B (Homo sapiens) (Q07343 whole entry, looked up): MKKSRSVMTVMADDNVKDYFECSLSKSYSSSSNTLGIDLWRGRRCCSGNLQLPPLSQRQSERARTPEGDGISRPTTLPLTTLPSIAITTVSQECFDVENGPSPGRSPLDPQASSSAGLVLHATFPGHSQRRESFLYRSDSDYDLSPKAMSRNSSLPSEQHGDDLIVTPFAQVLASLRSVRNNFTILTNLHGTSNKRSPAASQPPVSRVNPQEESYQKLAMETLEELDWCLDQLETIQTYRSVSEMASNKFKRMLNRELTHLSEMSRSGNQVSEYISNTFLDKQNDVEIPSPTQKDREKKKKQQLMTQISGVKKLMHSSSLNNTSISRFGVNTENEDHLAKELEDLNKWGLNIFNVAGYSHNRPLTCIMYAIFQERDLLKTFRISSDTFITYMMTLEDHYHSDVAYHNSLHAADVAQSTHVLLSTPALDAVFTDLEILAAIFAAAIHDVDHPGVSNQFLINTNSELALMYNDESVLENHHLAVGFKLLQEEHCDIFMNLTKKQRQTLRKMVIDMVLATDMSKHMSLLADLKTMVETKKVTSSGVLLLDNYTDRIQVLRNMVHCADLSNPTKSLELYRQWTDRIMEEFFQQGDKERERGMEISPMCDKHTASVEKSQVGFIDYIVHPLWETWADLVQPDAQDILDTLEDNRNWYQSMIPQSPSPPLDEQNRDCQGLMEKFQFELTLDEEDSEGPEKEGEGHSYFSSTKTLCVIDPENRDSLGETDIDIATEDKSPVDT
In short: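 Cell-based read-out of cAMP via a modified cyclic nucleotide-gated channel and membrane potential dye (535/590 nm) in HEK293 cells expressing PDE4 endogenously. Compounds tested up to 22.9 uM final; 100 uM RO 20-1724 reference.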

[8] = biological target: Guanine nucleotide-binding protein G(i) subunit alpha-1 (Homo sapiens) (UniProt P63096); experiment: qHTS Assay for Inhibitors of RGS12 GoLoco Motif Activity (Green Fluorophore) (AID 879; active = well fitted curve in the direction sought with a large enough effect; an effect the other way counts as inactive or inconclusive;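 also: 0% = labeled peptide with Gαi1 and full inhibition = labeled peptide alone without protein; negative values mean loss of peptide binding seen as reduced polarization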)
Chain of Guanine nucleotide-binding protein G(i) subunit alpha-1 (Homo sapiens) (P63096 whole entry, looked up): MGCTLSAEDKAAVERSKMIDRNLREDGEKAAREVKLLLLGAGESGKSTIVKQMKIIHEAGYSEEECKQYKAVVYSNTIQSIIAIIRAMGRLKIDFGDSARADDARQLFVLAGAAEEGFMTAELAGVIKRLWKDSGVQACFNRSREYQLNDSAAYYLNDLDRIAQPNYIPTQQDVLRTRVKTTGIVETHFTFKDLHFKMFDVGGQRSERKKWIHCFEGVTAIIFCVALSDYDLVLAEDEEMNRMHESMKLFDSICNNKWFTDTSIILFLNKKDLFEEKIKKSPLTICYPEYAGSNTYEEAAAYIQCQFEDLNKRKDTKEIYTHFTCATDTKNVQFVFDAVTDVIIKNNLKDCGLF
In short: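 Fluorescence polarization assay: 50 nM Gαi1 with 10 nM FITC-labeled RGS12 GoLoco peptide in 10 mM Tris pH 7.5, 150 mM NaCl, 0.1 mM GDP, 0.05% NP40, 10 min at room temperature with compound.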

[9] = qHTS Assay for Identification of Small Molecule Agonists for Thrombopoietin (TPO) Signaling Pathway (AID 917; active = well fitted curve in the direction sought with a large enough effect; an effect the other way counts as inactive or inconclusive; also: % is scaled to controls: 0 for no effect and ±100 for the full control effect)
In short: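 We measured Glycoprotein IIb promoter–luciferase output in IL-3-starved Ba/F3 murine cells expressing the human TPO receptor after 24 hrs at 37 C with compounds and 26 pM TPO.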

[10] = biological target: Pyruvate kinase PKM (Homo sapiens) (UniProt P14618); experiment: qHTS Assay for Activators of Human Muscle Pyruvate Kinase (AID 954; active = well fitted curve in the direction sought with a large enough effect, not every such curve was filed as active;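 also: 0% = uninhibited enzyme and -100% = no enzyme or full thiadiazolimine inhibition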)
Chain of Pyruvate kinase PKM (Homo sapiens) (P14618 whole entry, looked up): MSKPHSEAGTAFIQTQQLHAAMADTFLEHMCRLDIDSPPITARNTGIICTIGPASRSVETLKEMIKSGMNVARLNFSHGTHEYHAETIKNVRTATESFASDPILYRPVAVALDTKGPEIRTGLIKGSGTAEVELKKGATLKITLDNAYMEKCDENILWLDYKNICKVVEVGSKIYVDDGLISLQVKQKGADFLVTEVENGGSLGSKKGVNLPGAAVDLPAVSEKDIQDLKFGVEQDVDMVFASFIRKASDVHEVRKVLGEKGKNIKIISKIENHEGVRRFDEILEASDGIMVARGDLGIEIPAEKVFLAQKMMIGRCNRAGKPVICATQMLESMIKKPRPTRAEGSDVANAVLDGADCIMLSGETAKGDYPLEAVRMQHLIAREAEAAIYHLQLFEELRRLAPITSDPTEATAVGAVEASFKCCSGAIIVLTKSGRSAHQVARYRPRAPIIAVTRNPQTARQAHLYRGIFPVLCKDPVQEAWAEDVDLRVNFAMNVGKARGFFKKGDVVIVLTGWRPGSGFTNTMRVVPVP
In short: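 Human PKM2 activity is measured as ATP generation, detected by luciferase-coupled luminescence. The enzyme (0.1 nM) acts on 0.5 mM PEP and 0.1 mM ADP for 1 h at ambient temperature; data are normalized to uninhibited and full-inhibition wells.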

[11] = biological target: Alpha-galactosidase (Coffea arabica) (UniProt Q42656); experiment: Counterscreen for Glucocerebrosidase Inhibitors: qHTS Assay for Coffee Bean alpha-Galactosidase at pH 4.5 (AID 957; active = well fitted curve in the direction sought with a large enough effect; an effect the other way counts as inactive or inconclusive;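 also: plate controls were enzyme alone for no effect and no enzyme for full effect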)
Chain of Alpha-galactosidase (Coffea arabica) (Q42656 whole entry, looked up): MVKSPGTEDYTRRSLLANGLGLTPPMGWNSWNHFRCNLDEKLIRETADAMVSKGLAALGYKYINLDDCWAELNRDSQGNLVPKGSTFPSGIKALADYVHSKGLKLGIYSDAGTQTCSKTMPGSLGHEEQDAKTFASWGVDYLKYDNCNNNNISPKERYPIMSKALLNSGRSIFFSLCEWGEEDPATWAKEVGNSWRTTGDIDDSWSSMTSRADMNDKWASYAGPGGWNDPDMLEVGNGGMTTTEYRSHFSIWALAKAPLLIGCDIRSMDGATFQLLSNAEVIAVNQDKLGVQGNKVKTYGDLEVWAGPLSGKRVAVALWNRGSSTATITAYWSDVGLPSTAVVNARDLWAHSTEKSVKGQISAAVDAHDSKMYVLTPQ
In short: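 AC50 values derive from Hill-equation modeling of concentration-response data, normalized to no-enzyme and full-activity controls. The pH 4.5 citrate assay used 2 nM coffee bean enzyme and 80 uM fluorogenic substrate for 20 min.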

[12] = biological target: Alpha-galactosidase A (Homo sapiens) (UniProt P06280); experiment: Counterscreen for Glucocerebrosidase Inhibitors: qHTS Assay for Human alpha-Galactosidase at pH 4.5 (AID 992; active = well fitted curve in the direction sought with a large enough effect; an effect the other way counts as inactive or inconclusive; also: 0% is about no effect)
Chain of Alpha-galactosidase A (Homo sapiens) (P06280 whole entry, looked up): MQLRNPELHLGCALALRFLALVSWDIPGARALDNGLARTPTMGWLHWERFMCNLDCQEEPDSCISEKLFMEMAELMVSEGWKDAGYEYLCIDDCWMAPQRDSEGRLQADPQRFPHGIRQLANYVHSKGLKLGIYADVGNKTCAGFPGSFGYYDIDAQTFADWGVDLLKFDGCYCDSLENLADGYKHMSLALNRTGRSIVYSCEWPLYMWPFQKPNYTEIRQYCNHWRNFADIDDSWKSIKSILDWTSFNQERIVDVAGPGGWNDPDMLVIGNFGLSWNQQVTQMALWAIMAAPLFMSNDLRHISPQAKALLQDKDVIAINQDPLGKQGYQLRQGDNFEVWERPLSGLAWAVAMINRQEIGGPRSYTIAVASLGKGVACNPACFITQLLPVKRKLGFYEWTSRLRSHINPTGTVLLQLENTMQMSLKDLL
In short: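 Quantitative HTS: compounds tested from 0.7 nM up to 77 uM against 2 nM enzyme with 80 uM 4-MU alpha-D-galactopyranoside. The 20 min room-temperature reaction is stopped with 1M NaOH/1M glycine, pH 10.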

[13] = biological target: alpha-glucosidase (Oryza sativa, rice) (UniProt Q653V4); experiment: Counterscreen for Glucocerebrosidase Inhibitors: qHTS Assay for Rice alpha-Glucosidase at pH 5.0 (AID 997; active = well fitted curve in the direction sought with a large enough effect; an effect the other way counts as inactive or inconclusive;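 also: 0% = full activity with enzyme and -100% = basal without enzyme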)
In short: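 Rice alpha-glucosidase (4 nM final) with 400 uM 4-methylumbelliferyl-alpha-D-glucopyranoside in citrate buffer pH 5.0, 20 min at room temperature, stopped at pH 10; fluorescence 365/440 nm, compounds 0.7 nM–77 uM, AC50 from Hill fits.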

[14] = biological target: Alpha-galactosidase (Coffea arabica) (UniProt Q42656); experiment: Counterscreen for Glucocerebrosidase Inhibitors: qHTS Assay for Coffee Bean alpha-Galactosidase at pH 5.9 (AID 998; active = well fitted curve in the direction sought with a large enough effect; an effect the other way counts as inactive or inconclusive;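 also: plate controls were uninhibited enzyme for no effect and no-enzyme basal signal for full effect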)
In short: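 Green coffee bean enzyme (2 nM) with 4-methylumbelliferyl alpha-D-galactopyranoside (80 uM) in 50 mM citric acid, 0.005% Tween-20, pH 5.9, 20 min at room temperature; compounds 0.7 nM–77 uM. Stopped at pH 10, fluorescence Ex365/Em440; Hill-fit AC50.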

[15] = biological target: Mitogen-activated protein kinase 10 (Mus musculus) (UniProt Q61831); experiment: JNK3 AlphaScreen Assay (AID 530)
In short: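 qHTS format: compounds tested as titrations against IL-1beta/TNF-alpha-activated HepG2 lysate JNK3 with biotin-GST-cJun substrate and 10 uM ATP at room temperature. Loss of anti-phospho-cJun AlphaScreen signal indicates inhibition.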

[16] = biological target: Cytochrome P450 3A4 (Homo sapiens) (UniProt P08684); experiment: qHTS Assay for Inhibitors and Substrates of Cytochrome P450 3A4 (AID 884; active = well fitted curve in the direction sought with a large enough effect; an effect the other way counts as inactive or inconclusive; also: potency is read from the fitted curve at half-maximal effect; nearly all actives have a fitted effect of over 50% in size)
Chain of Cytochrome P450 3A4 (Homo sapiens) (P08684 whole entry, looked up): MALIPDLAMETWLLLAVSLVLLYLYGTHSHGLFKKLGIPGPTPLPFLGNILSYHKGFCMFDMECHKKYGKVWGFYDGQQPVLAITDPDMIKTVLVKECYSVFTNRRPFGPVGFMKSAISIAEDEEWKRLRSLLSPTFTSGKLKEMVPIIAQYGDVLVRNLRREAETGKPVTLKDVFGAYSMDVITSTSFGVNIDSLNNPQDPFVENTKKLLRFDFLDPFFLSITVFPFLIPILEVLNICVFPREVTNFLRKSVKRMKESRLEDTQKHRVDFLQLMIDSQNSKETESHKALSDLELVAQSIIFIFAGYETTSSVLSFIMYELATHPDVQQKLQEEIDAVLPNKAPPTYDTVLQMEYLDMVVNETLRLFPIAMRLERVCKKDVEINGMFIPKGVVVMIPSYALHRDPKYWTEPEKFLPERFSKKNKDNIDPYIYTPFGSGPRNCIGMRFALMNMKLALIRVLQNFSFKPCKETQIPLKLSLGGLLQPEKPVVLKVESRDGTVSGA
In short: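 20 nM human CYP3A4 with 25 uM Luciferin-PPXE (at KM) in 200 mM KPO4, preincubated 10 min with compound; NADPH regeneration started a 60 min RT reaction. Luciferin detected by luminescence, normalized to 57 uM ketoconazole as full inhibition.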

[17] = biological target: Cytochrome P450 3A4 (Homo sapiens) (UniProt P08684); experiment: qHTS Assay for Activators of Cytochrome P450 3A4 (AID 885; active = well fitted curve in the direction sought with a large enough effect; an effect the other way counts as inactive or inconclusive; also: nearly all actives have a fitted effect of over 65% in size)
In short: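 Signal was normalized against complete inhibition by 57 uM ketoconazole. The reaction used 20nM CYP3A4 with 25uM Luciferin-PPXE, 10-min compound preincubation and a 60-min NADPH-supported step at RT.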

[18] = qHTS Assay for Identification of Small Molecule Antagonists for Thrombopoietin (TPO) Signaling Pathway (AID 918; active = well fitted curve in the direction sought with a large enough effect; an effect the other way counts as inactive or inconclusive; also: potency is read from the fitted curve at half-maximal effect; nearly all actives have a fitted effect of over 60% in size); conditions: TPO-dependent cell signaling reporter, antagonist mode
In short: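 First, Ba/F3 reporter cells expressing human TPO receptor were held overnight without IL-3. Next, compound and 26 pM TPO were added. After 24 hrs incubation at 37 C, luciferase luminescence under the Glycoprotein IIb promoter was recorded.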

[19] = biological target: Muscarinic acetylcholine receptor M1 (Rattus norvegicus) (UniProt P08482); experiment: qHTS Assay for Antagonists of Acetylcholine Muscarinic M1 Receptor: Kinetic Measurement of Intracellular Calcium Response (AID 943; active = well fitted curve in the direction sought with a large enough effect; an effect the other way counts as inactive or inconclusive; also: nearly all actives have a fitted effect of over 75% in size; also: potency is read from the fitted curve at half-maximal effect;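 as to activity change, negative = inhibition: Fluo-4 calcium signal as peak divided by basal fluorescence over 4 min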)
Chain of Muscarinic acetylcholine receptor M1 (Rattus norvegicus) (P08482 whole entry, looked up): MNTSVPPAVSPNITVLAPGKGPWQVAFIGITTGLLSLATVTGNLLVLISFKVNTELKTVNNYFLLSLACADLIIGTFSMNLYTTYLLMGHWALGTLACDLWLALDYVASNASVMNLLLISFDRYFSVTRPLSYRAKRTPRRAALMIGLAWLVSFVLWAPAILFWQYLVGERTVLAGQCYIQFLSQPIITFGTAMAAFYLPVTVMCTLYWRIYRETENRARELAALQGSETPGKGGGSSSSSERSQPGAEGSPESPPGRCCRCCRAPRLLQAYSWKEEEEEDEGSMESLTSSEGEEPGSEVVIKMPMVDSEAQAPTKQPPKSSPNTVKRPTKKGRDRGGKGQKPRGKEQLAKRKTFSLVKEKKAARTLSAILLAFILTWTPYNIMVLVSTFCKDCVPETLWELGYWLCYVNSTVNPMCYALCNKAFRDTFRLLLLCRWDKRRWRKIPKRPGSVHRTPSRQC
In short: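 Intracellular calcium flux, recorded with Fluo-4 in a kinetic plate reader, served as signal; the response to carbachol at EC80 (100 nM final) was taken as maximal over minimal fluorescence after a 10 min compound pre-incubation in rat M1-CHO cells.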

[20] = biological target: Muscarinic acetylcholine receptor M1 (Rattus norvegicus) (UniProt P08482); experiment: qHTS Assay for Antagonists of Acetylcholine Muscarinic M1 Receptor: Measurement of IP-One Response (AID 944; active = well fitted curve in the direction sought with a large enough effect; an effect the other way counts as inactive or inconclusive; also: nearly all actives have a fitted effect of over 75% in size; also: potency is read from the fitted curve at half-maximal effect)
In short: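 Steps: plate transfected CHO-M1 cells overnight; add test compound, 10 min; add carbachol (200 nM, EC80) in stimulation buffer with LiCl; incubate 30 min; add labelled IP1 tracer and anti-IP1 antibody in lysis buffer; read HTRF after 10 min.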

[21] = biological target: Cytochrome P450 2C9 (Homo sapiens) (UniProt P11712); experiment: qHTS Assay for Inhibitors and Substrates of Cytochrome P450 2C9 (AID 883; active = well fitted curve in the direction sought with a large enough effect; an effect the other way counts as inactive or inconclusive; also: % is scaled to controls: 0 for no effect and ±100 for the full control effect; nearly all actives have a fitted effect of over 60% in size)
In short: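 10nM CYP2C9 + 100uM Luciferin-H (=KM), 25mM KPO4; cpd 10 min 37C; NADPH regen, 60 min 37C; stop/detect with P450 Glo-Buffer 20 min; luminescence. Norm. to 57uM sulphaphenazole as full inhibition.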

[22] = biological target: Cytochrome P450 2C19 (Homo sapiens) (UniProt P33261); experiment: qHTS Assay for Inhibitors and Substrates of Cytochrome P450 2C19 (AID 899; active = well fitted curve in the direction sought with a large enough effect; an effect the other way counts as inactive or inconclusive; also: potency is read from the fitted curve at half-maximal effect; nearly all actives have a fitted effect of over 60% in size)
In short: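 Luminescent read-out of luciferin formed from Luciferin-H EGE (10uM, equal to KM). Enzyme 5nM in 50mM KPO4; compound added, 10 min at 37C, then NADPH regenerating system for 60 min at 37C. Full inhibition defined by 57uM ketoconazole.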

O=c1c(C=NCCN2CCNCC2)c(O)n(C2CCCCC2)c(=O)n1C1CCCCC1
inactive: activity change, negative = inhibition [1] 4.2% | activity change, negative = inhibition [2] 18.3% | outcome [3] | Potency [4] > 20.6 µM

C=CCC1(CN2CCCCCC2=O)C(=O)NC(=O)NC1=O
inactive: activity change, negative = inhibition [1] 1.22% | activity change, negative = inhibition [2] 2.02% | outcome [3] | Potency [4] > 20.6 µM

CCCCOCCCn1c(N)c(C(=O)OC(C)COC)c2nc3ccccc3nc21 (stereo unspecified)
inactive: activity change, negative = inhibition [1] -11.7% | activity change, negative = inhibition [2] 29.2% | outcome [3] | Potency [4] > 20.6 µM

Nc1ccc(C2(c3ccc(N)cc3)CN3CCC2CC3)cc1
inactive: activity change, negative = inhibition [1] 7.52% | activity change, negative = inhibition [2] -2.19% | outcome [3] | Potency [4] > 20.6 µM

CC(C)(C)NC[C@H](O)c1ccccc1Cl
inactive: activity change, negative = inhibition [1] -8.82% [at 38 µM] | Potency [5] | outcome [3] | Potency [4] > 46 µM | Potency [6] > 46 µM | outcome [7] | Potency [8] | outcome [9] | outcome [10] | outcome [11] | outcome [12] | outcome [13] | outcome [14]

C/C=C(\C)C(=O)O[C@@H]1C(C)=C2[C@H]([C@@H]1OC(=O)CCCCCCC)[C@@](C)(OC(C)=O)C[C@@H](OC(=O)CCC)[C@@]1(O)[C@H]2OC(=O)[C@]1(C)O
active: Potency [5] 39.8 µM | activity change, negative = inhibition [2] -79.7% [activator] [at 38 µM] | Potency [16] 3.98 µM | Potency [18] 50.1 nM
inactive: activity change, negative = inhibition [1] 19.3% [at 38 µM] | Potency [4] > 46 µM | Potency [6] > 46 µM | outcome [15] | outcome [7] | Potency [8] | Potency [17] | Potency [19] | Potency [20] | outcome [10] | outcome [11] | outcome [12] | outcome [13] | outcome [14]

O=C(CCCN1CCC2(CC1)C(=O)N(CCc1ccc(N=C=S)cc1)CN2c1ccccc1)c1ccc(F)cc1
active: Potency [22] 3.16 µM
inactive: activity change, negative = inhibition [1] -2.99% [at 38 µM] | Potency [5] | outcome [3] | Potency [4] > 46 µM | Potency [6] > 46 µM | outcome [15] | outcome [7] | Potency [21]

CC(=O)CC(C)(C)n1c[n+](C)nn1
inactive: activity change, negative = inhibition [1] -8.26% | activity change, negative = inhibition [2] -3.99% | outcome [3] | Potency [4] > 20.6 µM

CCCC[N+]1(C)[C@@H]2CC(OC(=O)[C@@H](CO)c3ccccc3)C[C@H]1[C@H]1O[C@H]12 (stereo partly specified)
active: Potency [19] 141 nM | Potency [20] 562 nM
inactive: activity change, negative = inhibition [1] 5.93% [at 38 µM] | Potency [5] | outcome [3] | Potency [4] > 46 µM | Potency [6] > 46 µM | outcome [15] | outcome [7] | Potency [8] | outcome [9] | outcome [10] | outcome [11] | outcome [12] | outcome [13] | outcome [14]

— PubChem BioAssay (NCATS)
